# Results: PubChem BioAssay (NCATS)
# Values joined by “and” are separate entries in the source; they are usually repeats but may differ in a detail not shown here. Identical values can stand only once. Records with an inconclusive call do not appear. A structure can be active in one record and inactive in another. Active and inactive are the calls of the source. Calls come from the whole dose curve; as a rule, active = well fitted curve in the direction sought with a large enough effect; inconclusive = small, poorly fitted or top-dose-only effect, or another doubt; inactive = no such curve, though single readings can be large; an effect the other way counts as inactive or inconclusive.
# Legend:
# [1] = MultiTox-Fluor Cytotoxicity Assay - LYMP1-003 - Dead Cells (AID 961);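 note: cells exposed to compound for 16 h at 37 °C; nearly all actives have a fitted effect of over 70% in size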; note: potency is the fitted concentration of half-maximal effect
# In short: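 LYMP1-003 lymphoblastoid, 2500 cells/well, 5 hr settle then 16 hr cpd at 37 C; MultiTox-Fluor reagent 60 min RT; Ex/Em 485/520 dead-cell signal; norm. DMSO = 0%, 15 uM tetraoctylammonium bromide = 100%; Hill AC50.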
# [2] = MultiTox-Fluor Cytotoxicity Assay - LYMP1-003 - Live Cells (AID 962);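 note: cells exposed to compound for 16 hours at 37 °C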; note: potency is the fitted concentration of half-maximal effect
# In short: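 qHTS, 1536-well; 2500 cells/well LYMP1-003; 5 hr 37 C settle; cpd 16 hr 37 C; MultiTox-Fluor reagent 60 min RT; live-cell protease fluor. 405/510; Hill-fit AC50; tetraoctylammonium bromide pos. ctrl.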
# [3] = Cell Viability - LYMP1-003 - Assay at 24 hr (AID 963); note: potency is the fitted concentration of half-maximal effect
# In short: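 Cells seeded at 2500/well, 5 hr at 37 C; compounds added; 24 hr at 37 C; CellTiter-Glo added, 30 min room temperature; luminescence read. Decrease in ATP taken as cytotoxicity, AC50 from Hill modelling.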
# [4] = Cell Viability - LYMP1-003 - Assay at 40 hr (AID 964); note: nearly all actives have a fitted effect of over 60% in size; note: potency is the fitted concentration of half-maximal effect
# In short: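 Cells were seeded at 2500 per well and incubated 5 hr at 37 C. Compounds were added across a concentration series and left 40 hr at 37 C. CellTiter-Glo was added for 30 min at room temperature before luminescence reading.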
# [5] = Cell Viability - LYMP2-004 (AID 966); note: nearly all actives have a fitted effect of over 65% in size; note: potency is the fitted concentration of half-maximal effect
# In short: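 Cells seeded 2500/well, rested 5 hr at 37 C, dosed across a concentration series, incubated 24 hr at 37 C, then CellTiter-Glo added for 30 min at room temperature and luminescence read. Hill fitting gave AC50.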
# [6] = Cell Viability - LYMP2-009 (AID 968); note: nearly all actives have a fitted effect of over 55% in size; note: potency is the fitted concentration of half-maximal effect
# [7] = Cell Viability - LYMP2-011 (AID 969); note: nearly all actives have a fitted effect of over 60% in size; note: potency is the fitted concentration of half-maximal effect
# In short: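 2500 cells/well, 5 hr 37 C; compound added, 24 hr 37 C; CellTiter-Glo 30 min RT; luminescence. qHTS concentration-response, Hill-equation AC50. Tetraoctylammonium bromide positive control.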
# [8] = Cell Viability - LYMP2-013 (AID 970); note: nearly all actives have a fitted effect of over 55% in size; note: potency is the fitted concentration of half-maximal effect
# In short: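 qHTS; 2500 lymphoblastoid cells/well; 5 hr 37 C settle; cpd 24 hr 37 C; CellTiter-Glo, 30 min RT; luminescence. AC50 = Hill fit.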
# [9] = Cell Viability - LYMP2-015 (AID 971); note: nearly all actives have a fitted effect of over 55% in size; note: potency is the fitted concentration of half-maximal effect
# In short: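 Luminescent ATP read-out (CellTiter-Glo) served as the viability measure after lymphoblastoid cells were exposed to compounds for 24 hours at 37 C. Concentration-response data were fitted with the Hill equation to give AC50.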
# [10] = Cell Viability - LYMP2-017 (AID 972); note: nearly all actives have a fitted effect of over 55% in size; note: potency is the fitted concentration of half-maximal effect
# In short: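 2500 cells/well, 5 h 37 C; cpd 24 h 37 C in complete medium; CellTiter-Glo, 30 min RT; luminescence (ATP). AC50 via Hill fit, qHTS.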
# [11] = Cell Viability - LYMP2-019 (AID 973); note: nearly all actives have a fitted effect of over 55% in size; note: potency is the fitted concentration of half-maximal effect
# In short: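 Luminescent ATP read-out (CellTiter-Glo, 30 min room temperature) served as the viability measure after 24 hr treatment of lymphoblastoid cells at 37 C. Concentration-response data were fitted to the Hill equation for AC50.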
# [12] = Cell Viability - LYMP2-021 (AID 974); note: potency is the fitted concentration of half-maximal effect
# In short: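 Plate 2500 lymphoblastoid cells per well and incubate 5 hr at 37 C. Add compounds over a concentration range and incubate 24 hr at 37 C. Add CellTiter-Glo, wait 30 min at room temperature, read luminescence.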
# [13] = Cell Viability - LYMP2-023 (AID 975); note: nearly all actives have a fitted effect of over 55% in size; note: potency is the fitted concentration of half-maximal effect
# In short: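 2500 cells/well, 5 hr 37 C; cpd 24 hr 37 C; CellTiter-Glo, 30 min RT; luminescence. qHTS conc-response, Hill fit -> AC50. Pos ctrl tetraoctylammonium bromide.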
# [14] = Cell Viability - LYMP2-002 (AID 977);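 note: compound exposure lasted 24 h at 37 °C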; note: potency is the fitted concentration of half-maximal effect
# In short: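 Cytotoxicity is scored as concentration-dependent loss of cellular ATP in a human lymphoblastoid line after 24 hr compound treatment at 37 C. AC50 is obtained by modelling concentration-response data with the Hill equation.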
# [15] = Cell Viability - LYMP2-006 (AID 978); note: nearly all actives have a fitted effect of over 60% in size; note: potency is the fitted concentration of half-maximal effect
# In short: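 In this cytotoxicity screen, the human lymphoblastoid line grew in complete medium with test compounds for 24 hr at 37 C. Cellular ATP served as the viability signal.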
# [16] = MultiTox-Fluor Cytotoxicity Assay - LYMP1-002 - Dead Cells (AID 960);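 note: cells exposed to compound for 16 h at 37 °C; nearly all actives have a fitted effect of over 60% in size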
# In short: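 LYMP1-002 cells 2500/well; 5 hr 37 C pre-incubation; compound 16 hr 37 C; MultiTox-Fluor reagent 60 min RT; dead-cell fluor Ex/Em 485/520. Norm. to DMSO (0%) vs 15 uM tetraoctylammonium bromide (100%); Hill AC50.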
SMILES,Potency [1],Potency [2],Potency [3],Potency [4],Potency [5],Potency [6],Potency [7],Potency [8],Potency [9],Potency [10],Potency [11],Potency [12],Potency [13],Potency [14],Potency [15],Potency [16]
CC(C)Nc1ccc(Nc2ccccc2)cc1,25.1 µM (active),50.1 µM (active),50.1 µM (active),31.6 µM (active),39.8 µM (active),31.6 µM (active),31.6 µM (active),31.6 µM (active),25.1 µM (active),25.1 µM (active),25.1 µM (active),25.1 µM (active),39.8 µM (active),25.1 µM (active),25.1 µM (active),
S=C=S,inactive,inactive,inactive,inactive,inactive,inactive,inactive,inactive,inactive,inactive,inactive,inactive,inactive,inactive,inactive,inactive
Oc1cc(Cl)c(Cl)cc1Cl,inactive,inactive,inactive,inactive,inactive,inactive,inactive,inactive,inactive,inactive,inactive,inactive,inactive,inactive,inactive,inactive
C[C@H]1CC[C@@H]2[C@@H](C)[C@H]3[C@H](C[C@H]4[C@@H]5CC=C6CC(O[C@@H]7O[C@H](CO)[C@H](O)[C@H](O[C@@H]8O[C@H](CO)[C@@H](O)[C@H](O)[C@H]8O)[C@H]7O[C@H]7O[C@@H](C)[C@H](O)[C@@H](O)[C@H]7O)CC[C@]6(C)[C@H]5CC[C@]34C)N2C1 (some centres not stated),20 µM (active),25.1 µM (active),20 µM (active),39.8 µM (active),50.1 µM (active),39.8 µM (active),39.8 µM (active),39.8 µM (active),,50.1 µM (active),39.8 µM (active),50.1 µM (active),39.8 µM (active),50.1 µM (active),,inactive
[O]=[Cr](=[O])([OH])[O][Cr](=[O])(=[O])[OH],inactive,inactive,inactive and 39.8 µM (active),inactive and 39.8 µM (active) and 25.1 µM (active),10 µM (active) and 15.8 µM (active) and 6.31 µM (active),10 µM (active) and 6.31 µM (active),10 µM (active) and 12.6 µM (active) and 7.94 µM (active),15.8 µM (active) and 10 µM (active),10 µM (active),12.6 µM (active),12.6 µM (active) and 10 µM (active),12.6 µM (active) and 10 µM (active),12.6 µM (active) and 10 µM (active),12.6 µM (active) and 15.8 µM (active) and 10 µM (active),12.6 µM (active) and 15.8 µM (active) and 10 µM (active),inactive
